Compound activity: PubChem, several laboratories
FBA Mtb inh: inhibitors of M. tuberculosis fructose-bisphosphate aldolase; P9WQA3; purified M. tuberculosis FBA, fluorescence read-out; inhibition, % at 1 µM; 360,000 compounds, 2.3% hits;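 note: 0% = vehicle and 100% = reference inhibitor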
Target sequence (P9WQA3 whole entry, looked up): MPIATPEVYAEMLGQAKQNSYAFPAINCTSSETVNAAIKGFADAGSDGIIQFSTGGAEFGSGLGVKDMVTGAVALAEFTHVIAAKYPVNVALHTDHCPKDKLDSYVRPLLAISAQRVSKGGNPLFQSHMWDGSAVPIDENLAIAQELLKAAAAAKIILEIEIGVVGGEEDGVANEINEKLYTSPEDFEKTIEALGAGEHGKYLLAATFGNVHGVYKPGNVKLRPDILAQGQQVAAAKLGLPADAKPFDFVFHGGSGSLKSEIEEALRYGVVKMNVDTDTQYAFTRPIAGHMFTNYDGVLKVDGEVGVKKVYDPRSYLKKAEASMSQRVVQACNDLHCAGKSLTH
FadD28 binding: M. tuberculosis FadD28 bisubstrate binding inhibition. FadD28 bisubstrate probe binding, fluorescence polarization. inhibition, % at 12.5 µM. 360,000 compounds, 0.22% hits. AID 588549; in the data active = inhibition above about 8.5%, passing the limit was not always enough
Rv3671c inh: inhibitors of M. tuberculosis serine protease Rv3671c | P9WHR9 | inhibition, % at 5.96 µM | 320,000 compounds, 0.048% hits | AID 2606; in the data active = inhibition above about 38%;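 note: extracellular domain of Rv3671c used as enzyme; 0% = enzyme with DMSO and 100% = no enzyme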
Target sequence (P9WHR9 whole entry, looked up, the tested form may be a part): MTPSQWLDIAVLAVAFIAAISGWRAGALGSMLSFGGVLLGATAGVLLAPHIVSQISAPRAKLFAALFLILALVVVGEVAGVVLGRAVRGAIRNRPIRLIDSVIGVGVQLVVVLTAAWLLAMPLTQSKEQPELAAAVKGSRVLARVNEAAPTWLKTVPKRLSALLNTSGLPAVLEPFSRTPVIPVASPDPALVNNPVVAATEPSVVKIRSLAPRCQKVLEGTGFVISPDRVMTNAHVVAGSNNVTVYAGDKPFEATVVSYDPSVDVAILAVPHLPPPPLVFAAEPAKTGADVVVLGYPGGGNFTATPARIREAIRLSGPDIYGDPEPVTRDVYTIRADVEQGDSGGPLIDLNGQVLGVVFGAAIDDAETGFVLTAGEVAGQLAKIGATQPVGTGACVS
Mtb hypoxia inh: Mtb hypoxia fluorescent reporter inhibition; M. tuberculosis hypoxia-regulated fluorescent reporter, fluorescence; fluorescence inhibition, % (concentration not given with the values); 300,000 compounds, 0.1% hits; AID 1159583; in the data active = fluorescence inhibition mostly above about 23%, no sharp cut-off; inactive = mostly below about 17%
Mtb UGM inh: inhibitors of M. tuberculosis UDP-galactopyranose mutase. purified UGM, fluorescence polarization probe displacement. 320,000 compounds, 0.06% hits. inhibition, % at 10 µM. AID 504406. P9WIQ1; in the data active = inhibition above about 10%, passing the limit was not always enough
GDH-TPI counter-1: inhibits GDH-TPI coupling enzymes, artifact for Mtb FBA screen. 360,000 compounds, 1.2% hits. GDH-TPI coupled enzyme counterscreen, NADH absorbance. AID 588335. inhibition, % at 4.8 µM; in the data active = inhibition above about 30%;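 note: 0% = DMSO wells and 100% = wells lacking the enzyme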
Mtb FBA inh conf: confirmation of M. tuberculosis fructose-bisphosphate aldolase inhibitors. shares compounds with FBA Mtb inh. purified M. tuberculosis FBA, fluorescence read-out. inhibition, % at 1 µM. 5,600 compounds, 78% hits. AID 651616;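 note: 0% = vehicle wells and 100% = reference inhibitor wells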
GDH-TPI counter-2: GDH-TPI inhibition counter-screen for FBA inhibitors. shares compounds with FBA Mtb inh. GDH-TPI coupled enzyme counterscreen, fluorescence. inhibition, % at 1 µM. 5,600 compounds, 81% hits. AID 652141; in the data active = inhibition above about 10%
GDH-TPI dose: counter-screen for M. tuberculosis FBA inhibitors: GDH-TPI dose response; shares compounds with FBA Mtb inh; GDH-TPI coupled enzyme assay, fluorescence, artifact counterscreen; IC50, µM; 170 compounds, 79% hits; AID 652145; call rule not given here
* marks the source's active call; other numbers are inactive results; · = no result given; + = active, no number. In the library only some 3.5% were active in any assay of this set; here they are far more common. Cut-off read from the data, not from the text of the source, unless noted: active = inhibition above about 27%; inactive = the rest.

SMILES | FBA Mtb inh | FadD28 binding | Rv3671c inh | Mtb hypoxia inh | Mtb UGM inh | GDH-TPI counter-1 | Mtb FBA inh conf | GDH-TPI counter-2 | others
CC1(C)Cc2c(c(-c3ccco3)nc3sc4c(NCC5CCCO5)ncnc4c23)CO1 (centres undefined) | 14.4 | -7.2 | -1.7 | 4.2 | 1.0 | 26.0 | · | ·
O=C(N/N=C1/C(=O)c2cccc3cccc1c23)c1ccc(Cl)cc1 | 80.2* | 1.4 | 0.7 | · | -1.3 | 8.3 | 79.1* | 62.5*
Cc1ccc(NC(=O)CC(C)S(=O)(=O)c2ccc3c(c2)NC(=O)CO3)c(Cl)c1 (centres undefined) | 70.9* | -2.0 | -3.2 | 15.6 | -3.1 | 0.0 | + | +
CCCC(=O)Nc1ccc2c(c1)nc1n2CCN(CCOC)C1 | 33.4* | -1.7 | · | 0.2 | -1.8 | 4.7 | + | 178.8*
CCc1c(C)c2ccc(OCC(=O)NCC3CCC(C(=O)O)CC3)cc2oc1=O (centres undefined) | 79.4* | 0.3 | -0.3 | · | -1.9 | 18.6 | 55.5* | 36.0*
O=C(NN=Cc1c[nH]c2ccccc12)c1cccs1 | · | · | · | 4.8 | · | · | · | ·
CCCCCCSc1cccc(-c2nc3ccccn3c2NCc2ccccc2)c1 | 41.9* | 2.8 | 8.9 | · | 4.5 | 13.6 | 101.3* | 66.4*
COC(=O)c1c(-c2ccc(OC)cc2)sc2cc3c(cc12)OCO3 | 31.7* | -3.8 | -1.9 | · | 0.5 | 8.4 | 72.3* | 77.5*
COc1ccc(C2CC(c3ccccc3)Oc3cc(OC)cc(OC)c32)cc1 (centres undefined) | · | · | · | 0.0 | · | · | · | ·
COc1ccc(S(=O)(=O)N(CCCN2CCCC2=O)Cc2cc3c(C)cc(C)cc3[nH]c2=O)cc1 | 32.6* | -2.1 | · | · | · | 28.6 | 13.3 | 7.9 | GDH-TPI dose=>10
O=C(Nc1ccc(S(=O)(=O)NC2=NCCCCC2)cc1)c1ccc([N+](=O)[O-])s1 | -1.8 | -1.4 | -1.1 | 17.2 | 1.1 | 12.0 | · | ·
O=C1C=C(c2ccc3ncccc3c2)CC(c2ccc(Cl)cc2)C1 (centres undefined) | · | · | · | -3.4 | · | · | · | ·
O=[N+]([O-])c1ccc(NN=Cc2ccc[nH]2)cc1 | · | · | · | 9.1 | · | · | · | ·
COCCNC(=O)/C(C#N)=C/c1c(N2CCN(C)CC2)nc2c(C)cccn2c1=O | 80.8* | -1.6 | 5.0 | 4.9 | 0.5 | 16.4 | 96.0* | 84.3*
CCCN(CCC)c1nc2ccccc2nc1C(C#N)C(=O)OCCOC (centres undefined) | -5.3 | -4.3 | -13.2 | · | · | 6.8 | · | ·
COc1ccc(C(=O)Oc2ccc3ccc(=O)oc3c2)cc1OC | 41.5* | -2.1 | 6.3 | 7.3 | 2.3 | 6.8 | 146.7* | 106.5*
Cc1cc(N2CCN(C)CC2)nc2ccc(NC(=S)N3CCN(c4ccc(Cl)cc4)CC3)cc12 | 27.1* | -0.5 | 4.7 | 15.2 | -2.9 | 11.4 | 134.9* | 127.8*
O=C(NC1CCCC1)c1cc2c(ccc3ccccc32)o1 | 40.4* | -1.5 | -8.5 | · | -3.7 | -2.6 | 107.2* | 79.8*
N#CC(C#N)=Cc1cccnc1 | 0.2 | -3.7 | 5.0 | 16.6 | 1.3 | 5.7 | · | ·
O=C(Nc1cccc(F)c1)/C(=C\c1ccco1)NC(=O)c1cccs1 | -0.3 | -2.8 | -5.0 | 2.2 | 1.8 | 8.3 | · | ·
O=C(c1ccco1)N1CCN(C(=O)c2cc(-c3ccncc3)nc3ccc(Br)cc23)CC1 | 5.0 | -4.4 | -5.8 | · | 1.6 | 3.4 | · | ·
CCOC1OC(C(=O)N2CCCCCCC2)=CC(c2cn(C(C)=O)c3ccccc23)C1CCCO (centres undefined) | · | · | · | 7.1 | · | · | · | ·
COc1cc2cc(CN(CCO)S(=O)(=O)c3ccccc3Cl)c(=O)[nH]c2cc1OC | 48.6* | -1.5 | 0.5 | 6.9 | -1.6 | 32.6* | 118.3* | 100.8*
COc1ccc2c(CN3CCCC3)cc(=O)oc2c1 | 36.1* | -3.1 | · | · | · | · | 10.3 | -1.0 | GDH-TPI dose=5.07*
CCc1ccc(OC(=O)c2cncc(Br)c2)cc1 | 2.6 | 0.6 | -3.9 | 3.6 | 1.8 | -2.0 | · | ·
SMILES | FBA Mtb inh | FadD28 binding | Rv3671c inh | Mtb hypoxia inh | Mtb UGM inh | GDH-TPI counter-1 | Mtb FBA inh conf | GDH-TPI counter-2 | others
CCOC(=O)C1CCN(C(=O)Cn2cnc3sc(C)c(S(=O)(=O)N4CCC(C)CC4)c3c2=O)CC1 | 77.8* | 0.6 | 2.7 | 15.2 | -0.4 | -1.8 | 185.7* | 142.8*
O=C(O)CCc1ccc(-c2ccc(F)cc2)n1CC1CCCO1 (centres undefined) | 18.4 | -1.0 | 6.5 | 3.6 | -0.3 | -3.8 | · | ·
COc1cccc(COc2ccc3ccc(=O)oc3c2)c1 | 9.2 | -2.7 | -1.4 | 4.4 | 1.1 | 10.0 | · | ·
CC1CCN(Cc2c(C(=O)NN=Cc3cccc(Cl)c3)nnn2-c2nonc2N)CC1 | · | · | · | 5.9 | · | · | · | ·
Cc1cc(OCC(=O)NCC(O)c2ccccc2)c2c(C)cc(=O)oc2c1 (centres undefined) | 77.4* | -0.1 | 0.1 | -14.0 | -2.1 | 1.9 | 17.4 | -2.7
CN1Cc2c(N3CCOCC3)nc3sc(C#N)c(N)c3c2CC1(C)C | 78.4* | -1.6 | -1.8 | 9.6 | -2.4 | 5.7 | 13.8 | -4.7 | GDH-TPI dose=1.84*
COc1ccc(/C=C/c2c(-c3cccc(C)c3)oc3ccc(N4CCOCC4)cc23)cc1 | 34.9* | -3.7 | -0.6 | · | 4.1 | 27.4 | 103.5* | 98.2*
CC(C)(C)OC(=O)NCCC(=O)NN=Cc1cccc2cccnc12 | · | · | · | -0.3 | · | · | · | ·
COc1cc(OC)c(C2Nc3ccccc3NC3=C2C(=O)CC(C)(C)C3)cc1OC (centres undefined) | 1.4 | -3.9 | 6.8 | -1.5 | 1.6 | 6.9 | · | ·
c1ccc2c(c1)nc(N1CCOCC1)c1c3ccccc3[nH]c21 | 31.3* | -2.9 | 0.2 | 3.2 | 1.2 | -1.4 | 62.0* | 62.8*
COc1cc(C=CC(=O)N2C(=O)c3cccc(N)c3C2=O)cc(OC)c1OC | · | · | · | -0.6 | · | · | · | ·
Cc1nn(-c2ccccc2C(=O)O)c(=O)c2ccccc12 | 4.0 | 0.3 | -1.0 | 7.9 | 1.8 | -4.4 | · | ·
Nc1nc2sc3c(c2cc1C(=O)N1CCOCC1)CCCC3 | 32.4* | -0.9 | 0.2 | 13.3 | 2.1 | 1.3 | 56.3* | 54.0*
CCCc1cc(=O)n2c([nH]c3ccccc32)c1C#N | 54.1* | -1.5 | 2.6 | 16.3 | 0.8 | -0.2 | + | 195.3*
Cc1cc(=O)n2c(nc3ccccc32)[nH]1 | 37.3* | -3.7 | 1.3 | 7.3 | 0.2 | -3.0 | 64.2* | 41.9*
CCCc1cc(=O)n2c(nc3ccccc32)[nH]1 | 47.2* | -0.5 | -2.3 | · | 1.3 | 13.8 | 4.1 | -5.0
CN(C)CCCNc1cc(-c2ccccc2)nc2cc(-c3cccc(F)c3)nn12 | 78.0* | -8.3 | 2.2 | · | 0.4 | -1.4 | 78.4* | 60.8*
CC(=O)Nc1ccc(C(C)=NNc2nc(Nc3cccc4ccccc34)nc(N3CCOCC3)n2)cc1 | · | · | · | 4.7 | · | · | · | ·
